Compound activity (PubChem)
Cruzain inh noDet = cruzain (T. cruzi) inhibition without detergent; P25779; purified cruzain, Z-FR-AMC fluorescence, no detergent; Potency, µM, hits mostly inhibitors; 2.3% of 200,000 active; AID 1476; further: nearly all actives have a fitted effect of over 40% in size
Target sequence (P25779 123-467 limits assumed): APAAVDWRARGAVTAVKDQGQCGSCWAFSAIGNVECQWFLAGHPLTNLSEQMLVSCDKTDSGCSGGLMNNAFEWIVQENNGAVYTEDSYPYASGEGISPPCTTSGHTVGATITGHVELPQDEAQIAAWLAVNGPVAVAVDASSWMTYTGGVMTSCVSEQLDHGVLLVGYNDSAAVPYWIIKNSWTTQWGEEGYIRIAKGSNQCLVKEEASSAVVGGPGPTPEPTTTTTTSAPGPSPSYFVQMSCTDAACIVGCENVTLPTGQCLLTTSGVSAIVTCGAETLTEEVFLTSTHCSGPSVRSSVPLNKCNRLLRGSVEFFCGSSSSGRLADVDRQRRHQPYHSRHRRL
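Detergent-free condition (0.00005% Triton X-100) in acetate buffer pH 5.5 with DTT. 1.5 nM enzyme and compound were pre-mixed 15 min, then 2 uM Z-FR-AMC substrate added; reaction progress from fluorescence change between first and third reads (60 s).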
Cruzain inh Det = inhibitors of Trypanosoma cruzi cruzain with detergent. P25779. purified cruzain, Z-FR-AMC fluorescence, 0.01% Triton. Potency, µM, actives largely listed as inhibitors. 0.43% of 200,000 active. AID 1478; further: nearly all actives have a fitted effect of over 40% in size
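Purified cruzain (1.5 nM final) was preincubated with compounds for 15 min at room temperature in 100 mM sodium acetate pH 5.5, 5 mM DTT, 0.01% Triton X-100. Reaction started with 2 uM Z-FR-AMC; AMC fluorescence change over 60 s gave activity.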
Large screens that a line does not name were inactive. In the library only some 2.6% were active in any assay of this set; here they are far more common. The call rests on the fitted dose curve; in most records, active means well fitted curve in the direction sought with a large enough effect; inconclusive means small, poorly fitted or top-dose-only effect, or another doubt; inactive means no such curve, though single readings can be large; an effect the other way counts as inactive or inconclusive.

O=C(Nc1ccc2nc(-c3ccccc3)[nH]c2c1)c1cccs1	none
CC(C)(C)C(=O)Nc1ccccc1C(=O)OCc1cc(=O)n2ccsc2n1	none
CCOc1ccc(NC(=O)c2nn(C)c3c2CS(=O)(=O)c2ccccc2-3)cc1	none
CCC(C)O (stereo not drawn)	none
O=S(=O)(c1ccc(F)cc1)n1ccc(-c2cccc(OCc3c(F)cccc3Cl)c2)n1	none
COC(=O)c1sc2nc(SCc3ccccc3C#N)n(N)c(=O)c2c1C	Cruzain inh noDet 32µM
COCCCn1c(=N)c(C(=O)NC2CCCCC2)cc2c(=O)n3cc(C)ccc3nc21	none
Cn1c(=O)c2c(nc(SCC(=O)Nc3ccc(F)cc3)n2Cc2ccccc2F)n(C)c1=O	none
CC(C)(C)c1ccc(C2Sc3ccccc3NC3=C2C(=O)c2ccccc23)cc1 (stereo not drawn)	Cruzain inh noDet 7.94µM
O=C(NCCc1ccc(Cl)cc1)c1cc2c(s1)-c1ccccc1OC2	Cruzain inh noDet inconclusive
Cc1ccc(S(=O)(=O)OCCc2ccccc2)cc1	none
O=C(CSc1nc2ccccc2o1)Nc1nc(-c2ccccc2)cs1	Cruzain inh noDet inconclusive
Cc1c([C@@H](C)C2NC[C@H](C)C[C@@H]2O)ccc2c1C[C@@H]1[C@H]2CC=C2C[C@@H](O)CC[C@@]21C (stereo partly drawn)	none
COc1ccc(Nc2sc(C(=O)c3ccc(Cl)cc3)c(N)c2C(=O)Nc2ccccc2OC)cc1	Cruzain inh noDet 4µM
O=C(NCCCc1nc2ccccc2n1Cc1ccccc1Cl)C1CCCCC1	none
Cc1ccc(NC(=O)CN2C(=O)CCn3nc(-c4cccn4C)cc32)c(Cl)c1	Cruzain inh noDet inconclusive
COc1ccc(CNC(=O)c2ccc3c(c2)N(Cc2ccccc2C)C(=O)c2ccccc2S3=O)cc1 (stereo not drawn)	none
Cc1cc(Cl)ccc1OCC(=O)Nn1c(C)ccc1C	Cruzain inh noDet 2.5µM
CCOc1cc(/C=N\NC(=O)Cn2nc([N+](=O)[O-])cc2C)ccc1OCc1cccc2ccccc12	Cruzain inh noDet 12.6µM
COc1ccc(C)cc1NC(=O)COC(=O)c1ccc(OCc2ccc(Cl)cc2Cl)c(OC)c1	Cruzain inh noDet 25µM
CCN(CC)c1ccc(/C=C2\CCC(/C=C(\C#N)C(=O)Nc3ccccc3F)=C2N2CCOCC2)cc1	Cruzain inh noDet inconclusive
COc1ccccc1NC(=O)CSc1ncc2c(n1)-c1cc(Cl)ccc1N(Cc1ccccc1)S2(=O)=O	Cruzain inh noDet 6.31µM
COc1ccc(NC(=O)c2sc3nc4n(c(=O)c3c2C)CCC4)c(OC)c1	none
Cc1cc(/C=C2/SC(=S)N(c3ccc([N+](=O)[O-])cc3)C2=O)c(C)n1-c1cccnc1	Cruzain inh noDet 15.8µM
O=c1[nH]c(SCc2ccccc2Cl)nc2c1cnn2-c1ccccc1	Cruzain inh noDet 16µM
O=C(CCc1ccccc1)N/N=C/c1cc(Br)ccc1O	Cruzain inh noDet 20µM
CCOc1ccccc1C(=O)Nc1ccc(S(=O)(=O)N(Cc2ccccc2)c2ccccc2)cc1	none
COc1cc(OC)c2c(-c3cccc(-c4cccc(C)c4)c3)cc(=O)oc2c1	Cruzain inh noDet 10µM
CCSc1nc2c(c(=O)[nH]c(=O)n2C)n1CC(O)COc1ccc(Cl)cc1 (stereo not drawn)	none
COC(=O)N/N=C\c1ccc(-c2cc(Cl)c(Cl)cc2Cl)o1	Cruzain inh noDet inconclusive
COc1cc(NC(=O)COC(=O)CC(C)(C)C)c(C)cc1[N+](=O)[O-]	none
COc1cccc2c1Oc1ncccc1N(c1ccc(C(=O)NCc3ccccc3Cl)s1)C2	Cruzain inh noDet 25µM
COc1ccc(Cl)cc1NC(=O)N1CCN(S(=O)(=O)c2ccc3c(ccn3C)c2)CC1	Cruzain inh noDet inconclusive
Cc1ccc2ncc(C(=O)c3ccc(C)c(C)c3)c(S(=O)(=O)c3ccc(F)cc3)c2c1	Cruzain inh noDet inconclusive
C[C@H]1C2=C3C(CC[C@H]4C(OCc5ccc(F)cc5C(F)(F)F)OC[C@](C)([C@@H]34)N(C(=O)OC(C)(C)C)C2)C2COC(=O)OCC21 (stereo partly drawn)	Cruzain inh noDet inconclusive
O=C(/C=C/c1ccc(O)c(O)c1)OC1C[C@](O)(C(=O)O)C[C@@H](O)[C@H]1O (stereo partly drawn)	none
CCOC(=O)c1c(-c2ccccc2)oc2ccc(OCc3cccc(Br)c3)cc12	Cruzain inh noDet 10µM
COC(=O)c1cccc(Cn2c(Cl)c(/C=N/Nc3ccccc3C)sc2=O)c1	Cruzain inh noDet 13µM
Cc1cc(Br)ccc1NC(=O)C(Cc1ccccc1)NS(=O)(=O)c1ccc(Br)s1 (stereo not drawn)	none
CCCCOc1ccc(/C=C/C(=O)Nc2ccc(C(N)=O)cc2)cc1	Cruzain inh noDet 16µM
COc1ccc(Br)cc1CNC(=O)c1ccc2c(c1)nc1n2CCCCC1	none
CCOC(=O)N/N=C/c1c(C)nn(-c2ccccc2Cl)c1Cl	none
O=C(COc1ccc(Cl)cc1)N(Cc1ccccc1)c1nc(-c2ccccc2)cs1	Cruzain inh noDet 10µM
O=C(Nc1ccc(F)c(F)c1)c1cc(S(=O)(=O)N2CCN(c3ccccn3)CC2)ccc1F	none
CSc1ccc(/C=C(\NC(=O)c2ccc(C)cc2)C(=O)Nc2cccc(C)c2)cc1	Cruzain inh noDet 7.94µM
CCCC(C)C(=O)Nc1nc(C)c(-c2csc(Nc3cc(Cl)ccc3C)n2)s1 (stereo not drawn)	Cruzain inh noDet 13µM
COc1ccc(NC(=O)CSCc2cc(=O)c3cc(C)ccc3[nH]2)cc1	none
C#CCn1cc(/C=N/NC(=O)c2cc3ccccc3o2)c2ccccc21	none
